Most compounds without a hit are left out; they make up all but 10% or so of the library.
G9a block: inhibitors of human histone lysine methyltransferase G9a; Q96KQ7; G9a H3K9 monomethylation, AlphaScreen, 2 h; Potency, µM (series often up to 102 µM), for inactives: at the top dose activity, negative = inhibition, most hits filed as inhibitors; actives 8.8% (n = 350,000); further: potency means the concentration at half of the fitted maximal effect; nearly all actives have a fitted effect of over 75% in size
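Chemiluminescent proximity detection of H3K9 monomethylation, read after 10 min bead incubation in the dark. Reaction: 20 nM G9a, 500 nM biotin-H3K9 peptide, 20 uM SAM cofactor, 2 h, room temperature, following 15 min enzyme-compound preincubation.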
VDR inhibitor: vitamin D3 receptor (human) inhibition. P11473. VDR-SRC2-3 peptide fluorescence polarization, 2 h. Potency, µM, for inactives: max response, negative = inhibition, actives largely listed as inhibitors. actives 0.93% (n = 400,000); further: potency means the concentration at half of the fitted maximal effect
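The screen uses fluorescence polarization to detect compounds that interfere with recruitment of the SRC2-3 coactivator peptide to VDR; plates are read after 2 h at room temperature.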
CCT chaperon mod: changes cytosolic chaperonin activity; purified chaperonin ATPase assay, HTRF ADP detection, 30 min; activity change, % (test concentration not listed), hits read low; actives 0.3% (n = 360,000); AID 651819; in the data active means activity change below about -30%
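First, chaperonin was dispensed at 40 nM or 20 nM final depending on batch activity. Next, compounds were pinned at 76 uM and ATP added at 10 uM. After 30 min at 37 °C, ADP detection reagents ran 30 min at ambient temperature.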
Sfp PPTase inh: blocks B. subtilis Sfp PPTase activity | Q9F4F7 | Biochemical Sfp PPTase activity, qHTS | Potency, µM, for inactives: largest response in the series, negative = inhibition, usual class: inhibitors | actives 3.5% (n = 310,000) | AID 1490;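 further: the enzyme is Sfp with the accession as filed and its product quenches rhodamine fluorescence; potency means the concentration at half of the fitted maximal effect; 0% = enzyme reaction without inhibitor and -100% = no enzyme wells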
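After 15 min at room temperature with compound, 15 nM Sfp received 5 uM rhodamine-CoA plus 12.5 uM BHQ-2-ybbR (50 mM Hepes pH 7.6, 10 mM MgCl2). Rate came from the fluorescence difference over 30 min, ex 525/em 598 nm.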
PLK1 PBD block: PLK1 (human) polo-box domain binding inhibition; Plk1 PBD binding of FITC phosphopeptide, fluorescence polarization; Potency, µM, for the others: max response, negative = inhibition, most hits filed as inhibitors; actives 2.8% (n = 360,000); AID 720504; further: potency means the concentration at half of the fitted maximal effect; series mostly up to about 57 µM; nearly all actives have a fitted effect of over 65% in size
Target sequence (P53350 whole entry, looked up, the tested form may be a part): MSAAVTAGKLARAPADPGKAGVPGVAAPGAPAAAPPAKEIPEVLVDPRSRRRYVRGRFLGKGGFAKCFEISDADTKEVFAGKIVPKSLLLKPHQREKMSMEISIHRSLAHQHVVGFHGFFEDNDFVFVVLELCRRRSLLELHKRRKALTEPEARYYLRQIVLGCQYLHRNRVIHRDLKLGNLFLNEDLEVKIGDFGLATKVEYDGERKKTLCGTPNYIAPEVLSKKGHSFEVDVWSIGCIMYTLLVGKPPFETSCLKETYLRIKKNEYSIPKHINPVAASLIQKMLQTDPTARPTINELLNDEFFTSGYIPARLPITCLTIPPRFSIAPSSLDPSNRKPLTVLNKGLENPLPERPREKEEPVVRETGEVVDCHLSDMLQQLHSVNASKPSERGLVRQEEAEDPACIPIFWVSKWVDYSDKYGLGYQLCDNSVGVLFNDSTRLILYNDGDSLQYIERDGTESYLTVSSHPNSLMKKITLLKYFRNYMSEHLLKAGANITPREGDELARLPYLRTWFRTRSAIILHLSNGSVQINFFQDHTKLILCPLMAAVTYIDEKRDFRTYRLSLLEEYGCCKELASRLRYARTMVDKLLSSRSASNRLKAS
Mm-Cpn inhibitor: inhibitors of Methanococcus maripaludis chaperonin TRiC (MmCpn). AID 504842. Potency, µM (highest dose often 76.9 µM), for the others: at the highest dose activity, negative = inhibition, hits mostly inhibitors. purified Mm-Cpn ATPase, ADP Transcreener TR-FRET. actives 0.031% (n = 330,000); further: potency means the concentration at half of the fitted maximal effect; nearly all actives have a fitted effect of over 80% in size
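Reaction buffer contained 30 mM Tris pH 7.4, 100 mM KCl, 5 mM MgCl2 and 1 mM DTT. Mm-CPN (25 nM final) hydrolysed 10 uM ATP over 30 min at 37°C; ADP was read by HTRF.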
The depositor's hits bear a star; ? = inconclusive; . = no result shown; [ ] = dose if it differs, or a comment. Unless noted, the call rests on the fitted dose curve; in most records, active means well fitted curve in the direction sought with a large enough effect; inconclusive means small, poorly fitted or top-dose-only effect, or another doubt; inactive means no such curve, though single readings can be large; an effect the other way counts as inactive or inconclusive. Unless noted, on the % scale 0 is the no-effect control and ±100 the full control effect.

SMILES	G9a block	VDR inhibitor	CCT chaperon mod	Sfp PPTase inh	PLK1 PBD block	Mm-Cpn inhibitor
O=C(CCc1ccccc1)N(Cc1cccnc1)c1nc2c(F)cc(F)cc2s1	4%[59 µM]	9%	.	.	.	.
S=c1[nH]nc(-c2ccco2)n1-c1ccccc1Cl	?	-12%	2	-7%	-13%	1%
CN(C(=O)CSc1nc2ccc(NC(=O)CCc3ccccc3)cc2s1)c1ccccc1	-2%[59 µM]	1%	.	.	.	.
O=C(O)c1ccc(NNC(=S)Nc2cc(C(F)(F)F)ccc2Cl)cc1	35µM*	22µM*	0	89µM*	21µM*	2%
CN1/C(=C\C=O)C(C)(C)c2ccccc21	4%	-4%	0	19%	-11%	-2%
S=C(Nc1cccc2ccccc12)NC1CCCCC1	50µM*	10%	-1	6%	-15%	-2%
COc1cccc(Cn2c(=O)c(C)nc3cnc(N4CCN(C)CC4)nc32)c1	1%[0.501 µM]	-15%	.	4%	.	.
COc1ccc(NC(=O)Cn2nnc(C(=O)NCc3ccc4c(c3)OCO4)c2N)cc1	-4%	-18%	-2	7%	-18%	1%
CN(C)c1ccc(CNS(=O)(=O)c2csc(C(N)=O)c2)cc1	50µM*	-20%	0	7%	0%	0%
COC(=O)C1=C(c2ccccc2)c2ccccc2S(=O)(=O)N1CC(=O)Nc1cccc(C(C)=O)c1	?	10%	.	.	.	.
O=C1CC(SC(=S)C2CCCC2=O)C(=O)N1 (configuration not stated)	.	.	-1	.	13µM*	.
Nc1nc(Nc2ccc(Cl)cc2)nc(NCCO)c1[N+](=O)[O-]	50µM*	6%	1	10%	2%	0%
CC1CCC2C(=O)N3C(CCC(C)[C@@H]3c3cccc(N4CCOCC4)c3)C(=O)N2C1c1cccc(Br)c1 (some centres not stated)	.	.	.	-11%	.	.
O=C1COc2ccc(-c3csc(NCCc4ccccc4)n3)cc2N1	40µM*	-14%	-1	-14%	-23%	-18%
COc1ccc(NC(=O)Cn2cnc3ccc(S(=O)(=O)N4CCC(C)CC4)cc3c2=O)cc1Cl	27%[59 µM]	?	.	.	.	.
COC(=O)c1ccc(N2OC3(C)C=CC2CC3)cc1 (configuration not stated)	45µM*	-1%	1	-17%	-4%	-2%
CCOC(=O)c1ccc(N2C(=O)CC(N3CCC(Nc4ccc(F)cc4)CC3)C2=O)cc1 (configuration not stated)	10µM*	-24%	-65*	6%	-3%	-4%
O=C(Nc1c(Cl)cccc1Cl)c1cc(-c2cccc(O)c2)on1	-10%[59 µM]	-10%	.	.	.	.
CC1=NN(c2ccc(C)cc2)C(=O)/C1=C/c1ccc(-c2cc([N+](=O)[O-])ccc2O)o1	.	-6%	-3	-18%	?	-1%
COC(=O)CCCSc1nccn1-c1ccccc1	45µM*	-20%	-3	5%	-9%	0%
CC(C)(C)c1ccc(C(=O)Nn2c(CCC(=O)O)ccc2-c2cccs2)cc1	4%[12.7 µM]	-15%	2	56µM*	-11%	-3%
CC/C=C\C/C=C\C/C=C\C/C=C\C=C\C(O)CCCC(=O)O (configuration not stated)	.	3%	.	8%	.	.
COc1cccc(CSc2nc3n(n2)C(c2cccs2)C(C(=O)Nc2ccccc2C)=C(C)N3)c1 (configuration not stated)	5%[59 µM]	0%	.	.	.	.
N#CC1=C(S)N(c2ccccc2)C2(CCCCC2)NC1=O	?	35µM*	1	28µM*	-2%	-2%
CC[C@H](C)[C@H](NC(=O)[C@H](CO)NC(=O)[C@H](CC(N)=O)NC(=O)[C@H](CC(C)C)NC(=O)[C@H](Cc1ccc(O)cc1)NC(=O)[C@H](CCCCN)NC(=O)[C@H](CCCCN)NC(=O)[C@@H](NC(=O)[C@H](C)NC(=O)[C@H](CCSC)NC(=O)[C@H](CCC(N)=O)NC(=O)[C@H](CCCCN)NC(=O)[C@H](CCCNC(=N)N)NC(=O)[C@H](CC(C)C)NC(=O)[C@H](CCCNC(=N)N)NC(=O)[C@@H](NC(=O)[C@H](Cc1ccc(O)cc1)NC(=O)[C@H](CC(N)=O)NC(=O)[C@H](CC(=O)O)NC(=O)[C@@H](NC(=O)[C@H](Cc1ccccc1)NC(=O)[C@@H](NC(=O)[C@H](C)NC(=O)[C@H](CC(=O)O)NC(=O)[C@H](CO)NC(=O)[C@@H](N)Cc1cnc[nH]1)C(C)C)[C@@H](C)O)[C@@H](C)O)C(C)C)C(=O)N[C@@H](CC(C)C)C(=O)N[C@@H](CC(N)=O)C(N)=O	.	-13%	.	10%	.	.
SMILES	G9a block	VDR inhibitor	CCT chaperon mod	Sfp PPTase inh	PLK1 PBD block	Mm-Cpn inhibitor
Cc1ccc(-c2cc(C(=O)N3CCN(S(=O)(=O)c4ccc(Br)s4)CC3)[nH]n2)c(C)c1	3%[59 µM]	10%	.	.	.	.
COc1ccc(Cl)cc1NC(=S)Nc1cccc(C)c1	-2%[59 µM]	10%	-4	-16%	-16%	-5%
CC(c1ccccc1)n1c(-c2ccccc2F)n[nH]c1=S (configuration not stated)	.	14%	-1	-6%	-9%	-1%
CCOc1ccc(-c2cn3c(n2)sc2cc(C(=O)NC(C)C45CC6CC(CC(C6)C4)C5)ccc23)cc1 (configuration not stated)	34%[59 µM]	8%	.	.	.	.
CCc1ccc(-c2nc3cc(NC(=O)c4ccc(F)cc4)ccc3o2)cc1	5%[59 µM]	-2%	.	.	.	.
CCN(c1ccccc1)S(=O)(=O)c1ccc(Cl)c(NC(=O)CN(C)C2CCN(C)CC2)c1	11µM*	13%	2	79µM*	4%	-3%
NS(=O)(=O)c1ccc(NC(=S)NC(=O)/C=C/c2ccco2)cc1	?	-4%	0	20µM*	-9%	0%
Cc1ccc(C)c(NC(=O)Cn2c(=O)oc3cc(S(=O)(=O)NCc4ccccc4)ccc32)c1	-1%[59 µM]	-3%	.	.	.	.
O=C1C=CC(=O)c2c(O)c(N3CCN(CCOCCO)CC3)c(Br)c(O)c21	.	?	-2	.	?	.
Cc1nnc(NC2=NCCC2)s1	28µM*	14%	2	-17%	-3%	-3%
O=C(CSc1cccc[n+]1[O-])Nc1ccc([N+](=O)[O-])cc1Cl	56µM*	-14%	0	14%	-2%	1%
CCN(CC)c1ccc(NC(=S)NC(=O)C2CCC2)cc1	40µM*	-9%	0	5%	-12%	1%
CSCC[C@@H]1NC(=O)C/C=C\[C@@H](C)COC(=O)[C@H](C)COC1=O	.	.	.	4%	.	.
O=C(O)Cc1ccc(N=Nc2c(O)c(C(=O)O)cc3ccccc23)cc1	40µM*	?	-1	-13%	?	-3%
COc1ccc(C2/C(=C(\O)c3cccc(OC)c3)C(=O)C(=O)N2c2ccccn2)cc1 (configuration not stated)	.	-2%	-1	-2%	-7%	-9%
Cc1ccc2nc(NC(=O)C3CCCN(S(=O)(=O)c4cccc5nsnc45)C3)sc2c1 (configuration not stated)	35µM*	15%	0	-1%	10%	-24%

Screens as filed in PubChem BioAssay.
